Compound activity: PubChem, National Center for Advancing Translational Sciences (NCATS)
Hits are enriched below; roughly 8.3% of the tested compounds scored in any of these assays.
MCF10A rerep: A quantitative high throughput screen for small molecules that induce DNA re-replication in MCF 10a normal breast cells; MCF 10A DNA re-replication, Hoechst nuclear intensity, 48 h; Potency, µM (doses to about 46.1 µM), for inactives: at the highest dose activity, positive = re-replication, hits mostly activators; 2.9% of 350,000 active; AID 624296, 2012; also: potency is read from the fitted curve at half-maximal effect; % of control where 0% means no effect; nearly all actives have a fitted effect of over 50% in size
Giardia kill: Small Molecules that selectively kill Giardia lamblia: qHTS | 0.15% of 340,000 active | Giardia lamblia trophozoite viability | activity change, % at 7.66 µM, hits read low | AID 540267, 2011; in the data active = activity change below about -80%; inconclusive = between about -30% and that limit;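 also: parasites exposed to compound for two days anaerobically before the ATP read; % is scaled to controls: 0 for no effect and ±100 for the full control effect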
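ATP-content bioluminescence gauges trophozoite survival. Cells (100/well) receive compound and incubate anaerobically for 48 hrs at 37 deg C; detection reagent follows for 15-30 min at room temperature.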
RORg inh: qHTS for inhibitors of ROR gamma transcriptional activity; 5.4% of 310,000 active; Drosophila S2 Gal4-RORgamma UAS-luciferase reporter, 20 h; Nuclear receptor ROR-gamma (Mus musculus), P51450; Potency, µM (doses to about 53.6 µM), inactives show at the top dose activity change, negative = inhibition, usual class: inhibitors; also: potency is read from the fitted curve at half-maximal effect; % is scaled to controls: 0 for no effect and ±100 for the full control effect; nearly all actives have a fitted effect of over 60% in size
Target sequence (P51450 whole entry, looked up, the tested form may be a part): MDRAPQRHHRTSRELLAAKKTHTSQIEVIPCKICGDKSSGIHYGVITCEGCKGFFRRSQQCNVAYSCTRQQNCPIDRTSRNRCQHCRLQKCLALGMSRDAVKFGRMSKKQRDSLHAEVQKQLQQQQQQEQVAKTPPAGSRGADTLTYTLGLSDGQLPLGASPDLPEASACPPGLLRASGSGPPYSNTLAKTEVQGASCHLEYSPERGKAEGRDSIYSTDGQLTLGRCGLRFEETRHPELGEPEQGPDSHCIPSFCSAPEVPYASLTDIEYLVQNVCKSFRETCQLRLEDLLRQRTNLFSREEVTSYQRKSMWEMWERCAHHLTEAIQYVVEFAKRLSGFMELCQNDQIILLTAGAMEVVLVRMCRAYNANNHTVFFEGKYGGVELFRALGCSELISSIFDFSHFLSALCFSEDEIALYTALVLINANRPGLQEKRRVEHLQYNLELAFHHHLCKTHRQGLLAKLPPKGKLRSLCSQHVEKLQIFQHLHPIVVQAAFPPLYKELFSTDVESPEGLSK
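Drosophila Schneider cells stably carrying a metallothionein-driven Gal4 DBD–ROR gamma fusion and a UAS-Photinus luciferase reporter were exposed to compound for 1 hr, then induced with copper sulfate (700 uM final) for 20 hr at ambient temperature before luminescence reading.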
VP16 counter: VP16 counterscreen qHTS for inhibitors of ROR gamma transcriptional activity | AID 2546, 2010 | Drosophila S2 Gal4-VP16 UAS-luciferase, luminescence, 20 h | Potency, µM (highest dose often 53.6 µM), without a hit: at the top dose activity, negative = inhibition, usual class: inhibitors | 3.5% of 310,000 active;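 also: Gal4-VP16 expression switched on by copper sulfate through the metallothionein promoter; potency is read from the fitted curve at half-maximal effect; % is scaled to controls: 0 for no effect and ±100 for the full control effect; nearly all actives have a fitted effect of over 50% in size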
BCR signal inh: qHTS Assay to Find Inhibitors of Chronic Active B-Cell Receptor Signaling; ABC-DLBCL IkBa-CBG/CBR reporter, luminescence ratio, 4 h; Potency, µM (top dose mostly 46.1 µM), inactives show top-dose activity change, negative = inhibition, most hits filed as inhibitors; 0.05% of 340,000 active; AID 493014, 2011; active = well fitted inhibition curve with a large enough effect in the signal ratio, with a control signal flat, not every such curve was filed as active; inconclusive = small, poorly fitted or top-dose-only effect, or effect the other way, or a change in a side signal; the % refers to the signal ratio;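 also: potency is read from the fitted curve at half-maximal effect; plate controls were basal doxycycline-induced cells for no effect and cells given 10 µM MG132 for full effect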
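Concentration-response series (up to 46 uM) were applied to TMD8 dual-reporter cells for 4 h at 37C with doxycycline. Green/red ratio, after filter-overlap correction, defined %Activity; red signal alone was normalised to basal cells and zero luminescence.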
SW480 rereplic: A quantitative high throughput screen for small molecules that induce DNA re-replication in SW480 colon adenocarcinoma cells | 1.8% of 340,000 active | SW480 DNA re-replication, Hoechst DNA content imaging, 48 h | Potency, µM (series often up to 46.1 µM), without a hit: top-dose re-replication activation, actives largely listed as activators; also: potency is read from the fitted curve at half-maximal effect; % of control where 0% means no effect; nearly all actives have a fitted effect of over 55% in size
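Quantitative HTS format with DMSO vehicle controls; 48 hr drug incubation at 37 C, then 40 min Hoechst staining and scanning imager measurement at 405 nm excitation.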
An asterisk follows results filed as active; ? = inconclusive; . = not tested or not shown; [ ] = remark or other dose. Unless noted, calls follow the shape of the dose curve; as a rule, active = well fitted curve in the direction sought with a large enough effect; inconclusive = small, poorly fitted or top-dose-only effect, or another doubt; inactive = no such curve, though single readings can be large; an effect the other way counts as inactive or inconclusive.

SMILES | MCF10A rerep | Giardia kill | RORg inh | VP16 counter | BCR signal inh | SW480 rereplic
O=C(c1csnn1)N1CCC2(CC1)CCN(c1ncccn1)CC2 | . | . | 6% | 4% | . | .
COCCCNC(=O)Cc1c(C)c2c(cc(C)c3c(C(C)(C)C)coc32)oc1=O | ? | 6 | 25% | ? | ? | 2.3µM*
CCCCn1c(-c2ccc(C(C)(C)C)cc2)nc2cc3[nH]c(=O)c(C(C)C)nc3cc21 | 18µM* | 40 | 15% | -2% | ? | 3%
Cc1cc(C)cc(NC(=O)c2cc3c(=O)n4ccccc4nc3s2)c1 | ? | -3 | 23% | 9% | ? | 9.2µM*
COc1ccc(NC(=O)C2CC(=O)N(CCc3ccc(Cl)cc3)C2)cc1 (configuration not stated) | -1% | 3 | 0% | -7% | 1% | 1%
COC(=O)c1cc(=O)n(Cc2ccco2)c(=Nc2ccc(F)c(Cl)c2)s1 | 7.3µM* | -22 | ? | ? | ? | ?
COc1cc(OC)c(N2CC(C(=O)NCCC3=CCCCC3)CC2=O)cc1Cl (configuration not stated) | 3% | 10 | . | . | 0% | -1%
CCC1NC(=S)NC(C)=C1C(=O)c1ccccc1 (configuration not stated) | -1% | -24 | 10µM* | -21% | 6% | -11%
COc1cc(/C=C2\C(=O)N(c3ccccc3)N=C2C)ccc1Oc1ccc([N+](=O)[O-])cc1[N+](=O)[O-] | 9.2µM* | -14 | -35% | -28% | 7% | -118%
COc1cc2sc3cc(NCCCN4CCOCC4)ccc3c(=O)c2cc1OC | 35% | ? | . | . | ? | ?
CC(=O)Nc1c(-c2ccc(Cl)cc2)c(=O)c2ccccc2n1C | -18% | 13 | -14% | -6% | -6% | -3%
COc1ccc(NC(=O)CC2C(=O)N(c3ccc(F)cc3)C(=S)N2NC(=O)c2ccc(Cl)cc2)cc1 (configuration not stated) | ? | -9 | 11µM* | 20µM* | ? | 7%
COc1ccc(N/N=C(\C#N)C(N)=O)cc1 | -3% | 1 | 15% | 19% | -14% | -7%
c1ccc(CSc2nc3ncncc3[nH]2)cc1 | 2% | 16 | -2% | -3% | -9% | -11%
COc1cc(/C=C2\COC/C(=C\c3cc(OC)c(OC)c(OC)c3)C2=O)cc(OC)c1OC | ? | ? | 3.2µM* | 5µM* | ? | ?
CC(=O)N1CCN(C(=O)c2cc(C)nc3ccccc23)CC1 | ? | 32 | 0% | -6% | -1% | -9%
Cc1ccc(S(=O)(=O)NC2CC(C)(C)NC(C)(C)C2)cc1 | 8% | 1 | 16% | -6% | 0% | 1%
Cc1ccc(SCc2cc(=O)n(C)[nH]2)cc1 | 1% | -13 | 0% | 10% | 4% | 3%
C/C(=N\NC(=O)CSc1nc2ccccc2s1)c1cccnc1 | 2% | -3 | ? | -4% | 3% | -1%
O=C(Nc1ccc(Cl)cc1C(=O)NCc1cccnc1)c1ccc(Cl)cc1Cl | ? | 10 | ? | -1% | ? | ?
CN1CCc2[nH]c3ccc(Cl)cc3c2C1 | . | 6 | . | . | . | .
COc1ccc(CCNC(=O)Cn2c([N+](=O)[O-])cnc2C)cc1OC | 8% | 23 | -7% | 3% | ? | -5%
O=[N+]([O-])c1ccc(/C=N/Nc2ccc3ccccc3c2)o1 | 10% | ? | -11% | -29% | ? | ?
COc1ccccc1-c1cc(C(=O)N/N=C/c2cccs2)c2ccccc2n1 | 14µM* | -3 | 4.5µM* | 5.6µM* | -7% | 7%
CC(C)Oc1ccc(CNC(=S)N/N=C/c2cccnc2)cc1 | ? | 4 | 4µM* | 13µM* | ? | 18%
SMILES | MCF10A rerep | Giardia kill | RORg inh | VP16 counter | BCR signal inh | SW480 rereplic
CNC(=O)c1[nH]cnc1C(=O)Nc1ccc(C)cc1 | -13% | -11 | 4µM* | 4.5µM* | ? | -15%
N#Cc1c(-c2ccccc2)ccn(Cc2ccc(Cl)cc2)c1=O | 5% | -3 | ? | -1% | 0% | 3%
CCOc1ccccc1NC(=S)N1CCN(c2ccccc2F)CC1 | 10% | 1 | ? | 14µM* | -3% | -1%
COCCN(C(=S)Nc1ccc(OC)cc1)C(C)c1cccs1 (configuration not stated) | ? | -3 | 13µM* | ? | -1% | -2%
C=C(C)Cn1cnc2cc(C)c(C)cc21 | -1% | -16 | 11µM* | -2% | 2% | -9%
CCOC(=O)C(C(=O)Nc1nc2ccccc2s1)C1CCCCC1 (configuration not stated) | ? | -23 | 5µM* | -1% | 18% | 4%
Cc1ccnn1CC(=O)N/N=C/c1cn[nH]c1-c1ccc(F)cc1 | -3% | 9 | 14µM* | ? | 4% | -4%
CN1CCN(S(=O)(=O)c2csc(C(N)=O)c2)CC1 | -3% | 5 | -8% | -4% | 1% | -8%
O=C(CSc1ccc2c(c1)OCCO2)Nc1cccc(S(=O)(=O)N2CCCCC2)c1 | -6% | -3 | 14%[10 µM] | 3% | -7% | -6%
